According to the supplement of paper PMC10849652:
Targets with a hit are over-represented here; the source holds about 7,900 in all. About 0.6% of all pairs of compound and target were hits. Unmarked numbers belong to inactive results.

Compound: c1cn2cc(-c3ccc4cn[nH]c4c3)nc(Nc3ccc(N4CCOCC4)cc3)c2n1 [entospletinib]
Test: log2 fold change, soluble protein after heating vs DMSO (PISA); higher = thermal stabilisation; K562 cells, 10 uM, 30 min; active = over 0.2 and 3.5 SD of the protein, either way, in both replicates (recomputed)
Method in brief: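 Thermal stability values are relative to control samples and come from duplicates. They are expressed as log2 fold changes. For measurement, K562 cells (2×10^6 cells/mL) received 10 μM compound for 30 min, and aliquots were heated for 3 min over 48°C-58°C, pooled, and extracted at 4°C in PBS with 0.5% NP-40. Soluble protein, the supernatant after 21,000xg for 90 min, was quantified by TMTpro 16plex LC-MS/MS with equalised channel sums.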

UniProt Q8NB37, sequence (Q8NB37 whole entry, looked up): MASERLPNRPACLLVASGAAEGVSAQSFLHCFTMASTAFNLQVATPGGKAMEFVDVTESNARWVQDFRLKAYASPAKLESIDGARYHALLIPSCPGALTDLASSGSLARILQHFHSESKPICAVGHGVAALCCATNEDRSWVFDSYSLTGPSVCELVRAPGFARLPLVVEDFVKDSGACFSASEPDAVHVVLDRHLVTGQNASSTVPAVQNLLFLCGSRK
UniProt Q9H0R8, sequence (Q9H0R8 whole entry, looked up): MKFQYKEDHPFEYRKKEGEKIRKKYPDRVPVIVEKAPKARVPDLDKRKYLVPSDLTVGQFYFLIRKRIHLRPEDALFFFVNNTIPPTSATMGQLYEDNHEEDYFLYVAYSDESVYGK
UniProt O00165, sequence (O00165 whole entry, looked up): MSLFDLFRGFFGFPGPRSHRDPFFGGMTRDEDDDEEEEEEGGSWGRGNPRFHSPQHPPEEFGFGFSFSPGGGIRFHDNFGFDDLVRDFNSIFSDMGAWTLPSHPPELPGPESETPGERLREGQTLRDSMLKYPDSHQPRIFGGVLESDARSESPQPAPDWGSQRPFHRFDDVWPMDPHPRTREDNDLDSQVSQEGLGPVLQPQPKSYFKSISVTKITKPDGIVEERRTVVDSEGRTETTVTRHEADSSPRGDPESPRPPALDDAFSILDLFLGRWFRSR
UniProt Q14789, sequence (Q14789 whole entry, looked up): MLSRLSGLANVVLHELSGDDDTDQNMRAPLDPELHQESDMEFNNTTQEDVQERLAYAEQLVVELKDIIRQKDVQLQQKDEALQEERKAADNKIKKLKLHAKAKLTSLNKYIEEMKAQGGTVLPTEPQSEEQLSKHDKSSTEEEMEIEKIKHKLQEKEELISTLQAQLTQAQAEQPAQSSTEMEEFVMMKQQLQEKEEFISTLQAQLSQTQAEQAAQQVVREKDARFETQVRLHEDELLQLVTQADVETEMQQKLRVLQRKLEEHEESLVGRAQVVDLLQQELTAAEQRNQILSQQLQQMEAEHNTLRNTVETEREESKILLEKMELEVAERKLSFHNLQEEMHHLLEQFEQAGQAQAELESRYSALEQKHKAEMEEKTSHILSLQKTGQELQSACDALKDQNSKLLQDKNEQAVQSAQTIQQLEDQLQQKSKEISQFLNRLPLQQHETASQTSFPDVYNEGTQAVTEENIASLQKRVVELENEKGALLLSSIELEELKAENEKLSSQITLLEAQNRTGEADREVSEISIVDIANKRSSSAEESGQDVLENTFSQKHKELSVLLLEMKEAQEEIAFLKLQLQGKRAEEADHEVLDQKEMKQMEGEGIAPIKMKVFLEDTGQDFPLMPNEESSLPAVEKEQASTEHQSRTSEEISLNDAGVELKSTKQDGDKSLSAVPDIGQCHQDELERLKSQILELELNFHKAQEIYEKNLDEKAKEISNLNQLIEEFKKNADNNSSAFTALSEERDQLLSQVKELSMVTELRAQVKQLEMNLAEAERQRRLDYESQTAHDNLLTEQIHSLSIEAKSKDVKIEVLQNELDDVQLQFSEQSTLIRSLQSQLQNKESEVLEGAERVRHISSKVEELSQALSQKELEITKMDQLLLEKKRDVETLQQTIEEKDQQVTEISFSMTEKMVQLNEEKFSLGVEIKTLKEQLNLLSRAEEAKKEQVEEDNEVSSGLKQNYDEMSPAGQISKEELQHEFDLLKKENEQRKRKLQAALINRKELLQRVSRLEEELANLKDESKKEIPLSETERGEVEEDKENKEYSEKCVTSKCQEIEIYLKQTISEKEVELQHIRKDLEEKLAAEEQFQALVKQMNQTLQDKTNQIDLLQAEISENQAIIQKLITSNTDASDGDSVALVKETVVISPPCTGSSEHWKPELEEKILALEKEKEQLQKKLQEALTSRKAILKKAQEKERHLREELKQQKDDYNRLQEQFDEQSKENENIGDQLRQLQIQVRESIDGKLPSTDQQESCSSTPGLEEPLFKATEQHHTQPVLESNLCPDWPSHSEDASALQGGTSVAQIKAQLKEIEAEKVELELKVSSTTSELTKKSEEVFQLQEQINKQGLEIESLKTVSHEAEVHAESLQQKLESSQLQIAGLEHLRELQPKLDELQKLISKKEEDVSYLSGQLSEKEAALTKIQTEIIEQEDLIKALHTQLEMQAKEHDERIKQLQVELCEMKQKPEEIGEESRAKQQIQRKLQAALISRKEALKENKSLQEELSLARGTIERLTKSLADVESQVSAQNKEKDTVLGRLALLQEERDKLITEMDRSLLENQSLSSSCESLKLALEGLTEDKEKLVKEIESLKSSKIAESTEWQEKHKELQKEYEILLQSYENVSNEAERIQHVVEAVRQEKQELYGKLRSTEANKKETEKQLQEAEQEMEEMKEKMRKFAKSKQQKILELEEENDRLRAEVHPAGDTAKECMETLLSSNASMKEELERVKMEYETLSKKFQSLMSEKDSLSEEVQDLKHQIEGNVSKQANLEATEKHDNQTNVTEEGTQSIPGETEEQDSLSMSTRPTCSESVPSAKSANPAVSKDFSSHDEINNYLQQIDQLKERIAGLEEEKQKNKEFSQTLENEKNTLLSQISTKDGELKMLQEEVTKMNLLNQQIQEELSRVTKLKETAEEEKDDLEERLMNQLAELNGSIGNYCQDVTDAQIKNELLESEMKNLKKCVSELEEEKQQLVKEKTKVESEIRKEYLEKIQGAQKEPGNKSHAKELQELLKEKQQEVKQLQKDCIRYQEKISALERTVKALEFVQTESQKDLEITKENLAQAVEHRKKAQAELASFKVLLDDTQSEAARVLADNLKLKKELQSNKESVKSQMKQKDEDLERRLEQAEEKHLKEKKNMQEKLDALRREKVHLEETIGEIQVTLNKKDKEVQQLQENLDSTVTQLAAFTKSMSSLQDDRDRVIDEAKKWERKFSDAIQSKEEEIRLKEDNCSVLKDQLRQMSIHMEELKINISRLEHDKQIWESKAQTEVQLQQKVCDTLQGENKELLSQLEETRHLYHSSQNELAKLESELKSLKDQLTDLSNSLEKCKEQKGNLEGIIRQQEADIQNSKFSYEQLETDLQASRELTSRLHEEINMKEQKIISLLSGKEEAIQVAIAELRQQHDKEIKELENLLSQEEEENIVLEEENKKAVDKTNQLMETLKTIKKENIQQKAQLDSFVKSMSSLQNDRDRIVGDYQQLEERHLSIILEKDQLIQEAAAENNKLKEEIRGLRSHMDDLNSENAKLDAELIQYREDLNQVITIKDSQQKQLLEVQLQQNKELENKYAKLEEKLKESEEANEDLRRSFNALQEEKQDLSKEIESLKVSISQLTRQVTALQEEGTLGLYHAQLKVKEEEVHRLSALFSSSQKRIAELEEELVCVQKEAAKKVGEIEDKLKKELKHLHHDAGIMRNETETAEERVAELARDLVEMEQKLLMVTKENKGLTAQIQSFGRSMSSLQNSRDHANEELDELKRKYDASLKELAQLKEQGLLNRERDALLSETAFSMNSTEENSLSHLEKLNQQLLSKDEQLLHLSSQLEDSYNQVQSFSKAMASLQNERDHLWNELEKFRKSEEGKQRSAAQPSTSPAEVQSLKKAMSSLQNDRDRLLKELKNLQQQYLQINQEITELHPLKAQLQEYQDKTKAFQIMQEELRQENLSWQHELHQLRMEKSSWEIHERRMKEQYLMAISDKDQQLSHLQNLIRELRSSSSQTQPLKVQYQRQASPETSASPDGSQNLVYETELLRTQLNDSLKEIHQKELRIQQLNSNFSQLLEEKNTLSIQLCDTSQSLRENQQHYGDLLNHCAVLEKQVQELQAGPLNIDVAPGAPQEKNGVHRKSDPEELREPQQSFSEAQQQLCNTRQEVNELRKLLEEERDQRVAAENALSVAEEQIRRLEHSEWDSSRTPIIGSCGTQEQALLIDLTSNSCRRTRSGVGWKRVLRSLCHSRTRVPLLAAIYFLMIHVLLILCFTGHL
UniProt P23434, sequence (P23434 whole entry, looked up): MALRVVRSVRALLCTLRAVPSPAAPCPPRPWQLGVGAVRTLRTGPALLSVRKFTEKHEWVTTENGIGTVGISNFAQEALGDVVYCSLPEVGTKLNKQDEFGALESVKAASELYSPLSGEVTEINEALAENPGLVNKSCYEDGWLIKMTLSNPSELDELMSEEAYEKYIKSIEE
UniProt P11142, sequence (P11142 whole entry, looked up): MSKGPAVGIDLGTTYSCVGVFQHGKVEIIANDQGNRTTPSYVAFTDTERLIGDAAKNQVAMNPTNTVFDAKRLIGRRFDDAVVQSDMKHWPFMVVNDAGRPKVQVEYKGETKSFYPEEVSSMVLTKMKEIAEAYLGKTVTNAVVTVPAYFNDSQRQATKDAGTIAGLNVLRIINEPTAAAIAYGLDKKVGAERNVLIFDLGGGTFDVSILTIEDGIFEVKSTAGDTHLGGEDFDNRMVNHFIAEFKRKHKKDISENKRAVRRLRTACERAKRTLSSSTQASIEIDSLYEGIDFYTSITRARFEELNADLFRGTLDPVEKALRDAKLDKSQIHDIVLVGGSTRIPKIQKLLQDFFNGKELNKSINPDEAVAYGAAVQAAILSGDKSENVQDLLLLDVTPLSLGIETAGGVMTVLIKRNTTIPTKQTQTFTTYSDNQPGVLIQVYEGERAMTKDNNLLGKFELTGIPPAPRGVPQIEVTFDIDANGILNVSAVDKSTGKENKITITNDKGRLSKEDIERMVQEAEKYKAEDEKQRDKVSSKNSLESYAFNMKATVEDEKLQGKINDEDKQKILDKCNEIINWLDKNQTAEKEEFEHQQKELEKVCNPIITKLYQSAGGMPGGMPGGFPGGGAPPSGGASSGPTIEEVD
UniProt Q9Y248, sequence (Q9Y248 whole entry, looked up): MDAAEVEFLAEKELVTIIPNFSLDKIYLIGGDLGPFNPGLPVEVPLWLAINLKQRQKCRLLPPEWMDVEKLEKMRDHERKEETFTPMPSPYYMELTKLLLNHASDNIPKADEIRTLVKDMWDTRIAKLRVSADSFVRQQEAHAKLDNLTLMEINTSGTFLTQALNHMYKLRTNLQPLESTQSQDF

Target | log2 fold change
GABARAPL1 isoform 2 (UniProt Q9H0R8) | -0.041
GATD1 (UniProt Q8NB37) | -0.021
HSPA8 (UniProt E9PN89) | 0.099
HAX1 (UniProt O00165) | 0.028
GTPBP6 (UniProt O43824) | -0.092
GMEB1 (UniProt Q9Y692) | -0.027
GOLGB1 isoform 2 (UniProt Q14789) | 0.058
GMEB2 (UniProt Q9UKD1) | 0.072
HIP1R (UniProt O75146) | -0.029
GCSH (UniProt P23434) | 0.037
GINS2 (UniProt Q9Y248) | 0.012
FAT2 (UniProt Q9NYQ8) | 0.119
FKBP3 (UniProt Q00688) | -0.028
HSPA8 (UniProt P11142) | 0.043
FANCI (UniProt Q9NVI1) | -0.013
